# Assay results from ChEMBL document CHEMBL3988442, “University of Dundee, Small-Polar-MMV Screening Library” (2021).
# For some of these results: Results with a measured potency or affinity are listed apart.
# Experiments:
# Set-up in all cases: scale not given: direction of the effect not stated beside the values
# [1] = target: Protein translocase subunit SecA (Escherichia coli (strain K12)) (UniProt P10408); experiment: Assay to Identify E. coli SecA ATPase Inhibitors; assay type: functional; conditions: 30 µM
# Sequence of Protein translocase subunit SecA (Escherichia coli (strain K12)) (P10408 whole entry): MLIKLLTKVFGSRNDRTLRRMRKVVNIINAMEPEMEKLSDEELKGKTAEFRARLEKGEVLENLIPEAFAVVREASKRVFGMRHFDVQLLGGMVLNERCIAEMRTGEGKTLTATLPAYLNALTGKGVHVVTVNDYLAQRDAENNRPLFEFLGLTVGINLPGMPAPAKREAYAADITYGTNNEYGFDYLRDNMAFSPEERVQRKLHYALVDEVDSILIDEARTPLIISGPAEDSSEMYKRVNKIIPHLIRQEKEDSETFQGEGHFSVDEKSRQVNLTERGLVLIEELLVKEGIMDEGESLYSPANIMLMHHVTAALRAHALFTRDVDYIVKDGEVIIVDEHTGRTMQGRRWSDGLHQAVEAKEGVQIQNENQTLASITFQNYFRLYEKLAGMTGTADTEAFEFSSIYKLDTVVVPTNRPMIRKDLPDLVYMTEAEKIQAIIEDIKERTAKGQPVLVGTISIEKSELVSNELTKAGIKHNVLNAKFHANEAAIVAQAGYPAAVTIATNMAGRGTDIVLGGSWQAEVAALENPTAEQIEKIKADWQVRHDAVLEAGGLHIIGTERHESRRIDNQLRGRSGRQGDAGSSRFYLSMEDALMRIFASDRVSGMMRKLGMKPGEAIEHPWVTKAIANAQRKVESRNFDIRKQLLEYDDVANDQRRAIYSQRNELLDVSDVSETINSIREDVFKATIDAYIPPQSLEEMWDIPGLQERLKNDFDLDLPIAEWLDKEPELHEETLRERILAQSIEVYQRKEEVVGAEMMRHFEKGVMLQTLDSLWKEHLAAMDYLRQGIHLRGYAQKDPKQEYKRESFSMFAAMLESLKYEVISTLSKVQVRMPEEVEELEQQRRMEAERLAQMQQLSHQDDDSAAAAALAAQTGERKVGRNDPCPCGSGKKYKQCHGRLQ
# [2] = target: T1, Ubiquitin-activating enzyme e1, putative (Leishmania donovani (strain BPK282A1)) (UniProt E9BSI1); experiment: Leishmania donovani Ubiquitin Activating Enzyme (LdE1); assay type: functional; conditions: 30 µM
# T1 sequence (whole entry): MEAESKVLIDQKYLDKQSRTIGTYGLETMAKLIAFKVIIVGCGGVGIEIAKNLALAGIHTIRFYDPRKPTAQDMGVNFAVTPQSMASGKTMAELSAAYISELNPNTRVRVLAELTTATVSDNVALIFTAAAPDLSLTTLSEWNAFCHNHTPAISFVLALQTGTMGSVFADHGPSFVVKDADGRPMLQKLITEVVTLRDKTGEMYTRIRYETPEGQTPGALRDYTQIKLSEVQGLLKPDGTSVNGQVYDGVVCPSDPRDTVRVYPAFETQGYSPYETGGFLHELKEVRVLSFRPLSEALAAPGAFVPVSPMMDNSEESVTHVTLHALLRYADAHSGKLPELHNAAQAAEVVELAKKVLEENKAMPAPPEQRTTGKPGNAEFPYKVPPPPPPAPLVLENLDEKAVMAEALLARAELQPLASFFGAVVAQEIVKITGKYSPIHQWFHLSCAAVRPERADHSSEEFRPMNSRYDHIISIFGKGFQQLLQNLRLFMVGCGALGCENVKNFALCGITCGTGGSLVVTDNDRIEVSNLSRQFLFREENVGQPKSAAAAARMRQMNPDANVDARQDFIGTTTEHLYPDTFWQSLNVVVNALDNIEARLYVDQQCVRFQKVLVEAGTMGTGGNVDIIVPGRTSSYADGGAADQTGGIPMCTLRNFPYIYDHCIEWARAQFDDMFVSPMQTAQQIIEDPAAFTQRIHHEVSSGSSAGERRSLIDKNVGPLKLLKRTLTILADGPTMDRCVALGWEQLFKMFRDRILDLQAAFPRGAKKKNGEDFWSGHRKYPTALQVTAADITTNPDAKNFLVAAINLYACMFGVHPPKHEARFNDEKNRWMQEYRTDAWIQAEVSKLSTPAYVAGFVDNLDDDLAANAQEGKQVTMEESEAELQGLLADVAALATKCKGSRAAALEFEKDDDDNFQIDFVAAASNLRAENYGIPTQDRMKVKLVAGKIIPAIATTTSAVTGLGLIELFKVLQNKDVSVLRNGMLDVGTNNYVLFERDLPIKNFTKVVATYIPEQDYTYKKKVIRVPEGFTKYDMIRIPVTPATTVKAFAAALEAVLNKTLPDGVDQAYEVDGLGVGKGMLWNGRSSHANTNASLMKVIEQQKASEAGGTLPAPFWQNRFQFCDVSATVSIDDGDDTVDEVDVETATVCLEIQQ
# [3] = target: AMP-activated protein kinase, AMPK (Homo sapiens) (UniProt P54646+O43741+P54619+Q9UGJ0+Q9Y478+Q13131+Q9UGI9); experiment: AMP-dependent Kinase enzyme assay. An in vitro enzyme assay that detects ADP turnover that is directly proportional to AMPK activity. This uses naive AMPK that is activated during the assay with MK-8722; assay type: functional; conditions: 30 µM
# [4] = target: Sialic acid-binding Ig-like lectin 9 (Homo sapiens) (UniProt Q9Y336); experiment: Hs-Siglec9 ALPHAscreen SOP 20170721; conditions: 10 µM
# Sequence of Sialic acid-binding Ig-like lectin 9 (Homo sapiens) (Q9Y336 whole entry): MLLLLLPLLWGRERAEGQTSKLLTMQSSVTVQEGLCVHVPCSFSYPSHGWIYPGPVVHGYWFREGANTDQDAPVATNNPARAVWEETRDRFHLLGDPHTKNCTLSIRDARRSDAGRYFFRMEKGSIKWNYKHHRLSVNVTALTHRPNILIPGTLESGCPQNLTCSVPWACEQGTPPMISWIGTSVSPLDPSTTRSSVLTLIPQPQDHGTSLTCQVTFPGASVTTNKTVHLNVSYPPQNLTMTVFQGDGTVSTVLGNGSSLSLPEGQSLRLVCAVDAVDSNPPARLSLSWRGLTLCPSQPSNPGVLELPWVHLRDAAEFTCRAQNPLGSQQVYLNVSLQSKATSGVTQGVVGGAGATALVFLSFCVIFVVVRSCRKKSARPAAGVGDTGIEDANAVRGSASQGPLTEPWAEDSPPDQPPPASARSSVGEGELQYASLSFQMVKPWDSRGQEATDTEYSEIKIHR
# Trypanosoma cruzi = experiment: Trypanosoma cruzi phosphomannomutase and mannose-1-phosphate guanylyltransferase assay; assay type: functional; conditions: 10 µM
# [5] = target: T2, Arginase-2, mitochondrial (Homo sapiens) (UniProt P78540); experiment: in vitro enzyme assay to detect the production of urea directly proportional to the activity of Arginase II; assay type: functional; conditions: 33.3 µM; also: in the data most compounds retested in dose-response had high values
# T2 sequence (whole entry): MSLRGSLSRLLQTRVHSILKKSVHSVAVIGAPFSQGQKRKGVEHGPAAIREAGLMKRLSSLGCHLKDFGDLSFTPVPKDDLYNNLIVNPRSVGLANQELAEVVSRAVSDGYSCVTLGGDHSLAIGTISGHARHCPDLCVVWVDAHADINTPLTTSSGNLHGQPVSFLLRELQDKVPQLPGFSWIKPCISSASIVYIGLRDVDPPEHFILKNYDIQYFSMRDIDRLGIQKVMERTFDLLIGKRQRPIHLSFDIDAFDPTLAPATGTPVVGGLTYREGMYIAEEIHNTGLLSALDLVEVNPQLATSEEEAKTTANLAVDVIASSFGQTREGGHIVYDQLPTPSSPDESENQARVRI
# [6] = target: T3, Proteasome subunit beta (Trypanosoma cruzi) (UniProt O96673); experiment: Trypanosoma cruzi proteasome chymotrypsin-like activity (TcProtChymo) assay.; also: in the data most compounds retested in dose-response had high values; assay type: functional; conditions: 9.37 µM
# T3 sequence (whole entry): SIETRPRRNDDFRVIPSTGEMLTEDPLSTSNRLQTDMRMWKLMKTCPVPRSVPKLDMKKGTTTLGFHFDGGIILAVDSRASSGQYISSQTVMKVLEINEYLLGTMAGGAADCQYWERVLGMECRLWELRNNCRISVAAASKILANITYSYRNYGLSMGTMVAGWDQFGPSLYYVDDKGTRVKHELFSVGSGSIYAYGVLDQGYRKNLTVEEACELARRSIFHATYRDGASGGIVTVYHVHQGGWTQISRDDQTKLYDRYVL
# Homo sapiens = species on record: Homo sapiens; experiment: To identify inhibition of the IFN signalling (Jak-Stat) pathway via expression of an eGFP reporter gene under the control of an IFN-stimulated response element (ISRE) containing MxA promoter.; assay type: functional; conditions: 30 µM
# [7] = target: T4, Tyrosyl-tRNA synthetase, putative (Trypanosoma cruzi (strain CL Brener)) (UniProt Q4DSP6); experiment: Trypanosoma cruzi tyrosyl tRNA synthetase (TcYRS) _High Tyrosine SOP; assay type: functional; conditions: 30 µM; also: in the data most compounds retested in dose-response had high values
# T4 sequence (whole entry): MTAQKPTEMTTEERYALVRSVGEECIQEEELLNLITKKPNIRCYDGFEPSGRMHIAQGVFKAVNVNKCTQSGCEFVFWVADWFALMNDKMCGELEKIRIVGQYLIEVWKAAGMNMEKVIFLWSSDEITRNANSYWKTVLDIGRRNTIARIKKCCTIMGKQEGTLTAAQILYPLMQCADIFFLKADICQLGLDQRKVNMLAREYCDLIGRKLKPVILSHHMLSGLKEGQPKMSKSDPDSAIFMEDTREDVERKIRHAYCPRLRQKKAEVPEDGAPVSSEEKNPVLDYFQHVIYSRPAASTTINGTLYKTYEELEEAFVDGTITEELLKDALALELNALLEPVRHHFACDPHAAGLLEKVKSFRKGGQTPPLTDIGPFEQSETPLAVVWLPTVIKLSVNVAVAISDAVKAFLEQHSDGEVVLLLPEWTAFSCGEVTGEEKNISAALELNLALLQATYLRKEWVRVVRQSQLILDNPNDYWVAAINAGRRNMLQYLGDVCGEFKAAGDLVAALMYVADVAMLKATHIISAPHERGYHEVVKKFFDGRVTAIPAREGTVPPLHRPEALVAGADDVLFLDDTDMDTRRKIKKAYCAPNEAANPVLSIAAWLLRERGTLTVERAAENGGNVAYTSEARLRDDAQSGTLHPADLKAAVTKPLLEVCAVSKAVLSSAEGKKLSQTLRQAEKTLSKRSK
# [8] = target: T4, Tyrosyl-tRNA synthetase, putative (Trypanosoma cruzi (strain CL Brener)); experiment: Trypanosoma cruzi tyrosyl tRNA synthetase (TcYRS) SOP; assay type: functional; conditions: 30 µM
# [9] = target: Chromo domain-containing protein 1 (Saccharomyces cerevisiae (strain ATCC 204508 / S288c) (Baker's yeast)) (UniProt P32657); experiment: ScCHD-1 Enzyme Inhibition Assay; assay type: functional; conditions: 30 µM; also: in the data most compounds retested in dose-response had high values
# Sequence of Chromo domain-containing protein 1 (Saccharomyces cerevisiae (strain ATCC 204508 / S288c) (Baker's yeast)) (P32657 whole entry, the tested form may be a part): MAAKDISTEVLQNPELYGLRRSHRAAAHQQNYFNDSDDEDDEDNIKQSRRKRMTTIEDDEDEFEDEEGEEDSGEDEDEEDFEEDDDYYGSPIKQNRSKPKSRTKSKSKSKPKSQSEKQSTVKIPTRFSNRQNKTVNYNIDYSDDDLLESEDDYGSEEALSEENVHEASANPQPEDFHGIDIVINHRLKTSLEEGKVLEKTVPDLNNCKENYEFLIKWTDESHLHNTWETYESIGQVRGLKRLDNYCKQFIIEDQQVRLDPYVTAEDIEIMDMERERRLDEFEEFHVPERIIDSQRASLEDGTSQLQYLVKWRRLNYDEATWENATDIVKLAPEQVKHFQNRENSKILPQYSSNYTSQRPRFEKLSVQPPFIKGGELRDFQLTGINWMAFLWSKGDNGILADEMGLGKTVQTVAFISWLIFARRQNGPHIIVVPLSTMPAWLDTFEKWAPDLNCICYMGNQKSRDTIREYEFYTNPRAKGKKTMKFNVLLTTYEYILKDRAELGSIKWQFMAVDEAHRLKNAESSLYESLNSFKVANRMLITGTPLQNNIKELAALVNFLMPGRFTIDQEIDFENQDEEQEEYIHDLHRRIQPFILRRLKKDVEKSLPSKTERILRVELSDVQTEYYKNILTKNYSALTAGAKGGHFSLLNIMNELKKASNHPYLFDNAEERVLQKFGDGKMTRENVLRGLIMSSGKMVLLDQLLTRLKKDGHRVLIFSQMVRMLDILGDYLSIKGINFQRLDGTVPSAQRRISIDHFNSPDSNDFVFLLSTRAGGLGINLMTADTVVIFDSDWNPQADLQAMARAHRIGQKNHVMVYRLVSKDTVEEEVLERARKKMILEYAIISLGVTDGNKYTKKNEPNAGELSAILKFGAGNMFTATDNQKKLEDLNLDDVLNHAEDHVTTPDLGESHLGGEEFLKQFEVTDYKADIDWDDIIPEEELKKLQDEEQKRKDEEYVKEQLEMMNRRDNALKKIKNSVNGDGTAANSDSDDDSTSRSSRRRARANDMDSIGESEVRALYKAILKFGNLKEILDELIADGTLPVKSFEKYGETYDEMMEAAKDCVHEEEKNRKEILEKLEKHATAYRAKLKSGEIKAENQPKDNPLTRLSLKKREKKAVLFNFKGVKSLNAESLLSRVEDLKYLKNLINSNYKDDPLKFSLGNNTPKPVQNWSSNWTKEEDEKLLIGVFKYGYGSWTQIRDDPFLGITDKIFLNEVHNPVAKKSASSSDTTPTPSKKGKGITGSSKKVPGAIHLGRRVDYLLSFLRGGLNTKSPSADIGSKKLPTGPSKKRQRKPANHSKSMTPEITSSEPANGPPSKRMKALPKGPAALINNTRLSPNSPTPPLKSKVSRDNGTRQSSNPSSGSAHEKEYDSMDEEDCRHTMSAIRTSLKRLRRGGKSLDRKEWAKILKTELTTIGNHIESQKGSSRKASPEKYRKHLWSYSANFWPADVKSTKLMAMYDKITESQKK
Structure (SMILES),Percent Effect [1],Percent Effect [2],Percent Effect [3],Percent Effect [4],Percent Effect (Trypanosoma cruzi),Percent Effect [5],Percent Effect [6],Percent Effect (Homo sapiens),Percent Effect [7],Percent Effect [8],Percent Effect [9]
Cn1cc(N2CCCC(NCc3cccc4c3OCCCO4)C2)cn1 (stereo unspecified),-4.17%,16.2%,-10%,1.61%,0.472%,-4.01%,0.721%,3.65%,7.39%,23.5%,-7.98%
CC(C)CC(=O)N1CCN(C(=O)N(C)C)CC2(CC(=O)N(C)C2)C1 (stereo unspecified),-2.6%,-27%,0.411%,-1.03%,6.25%,-2.5%,-1.61%,-26.2%,2.97%,-3.66%,-3.69%
Cc1nccn1CCC1CCCCN1Cc1ccncc1 (stereo unspecified),-5.73%,8%,-13%,-0.0054%,-2.63%,0.521%,13.8%,25.9%,2.73%,13.6%,-6.06%
Cc1ccc(C(=O)O)cc1S(=O)(=O)Nc1nn(-c2ccccc2)cc1C,-5.95%,2.74%,9.77%,0.854%,-5.09%,0.455%,17.6%,17.3%,-10.8%,-17.5%,-5.76%
COCC(=O)NCc1cc(=O)n2c(n1)CN(CC1CCOC1)CCC2 (stereo unspecified),0.158%,13.5%,2.63%,-10.2%,0.0978%,-2.23%,8.12%,8.83%,-1.08%,12.8%,-2.53%
COc1ncccc1C(=O)Nc1nc2c(s1)CN(S(=O)(=O)C1CC1)CC2,-8.71%,0%,25.5%,-2.45%,-4.9%,1.82%,29.8%,21.4%,3.23%,5%,102%
Cc1cc(C[C@@H]2COC[C@@H]2NC(=O)CN2CCCC2)on1,-4.18%,2.74%,1.08%,-9.23%,1.96%,-1.82%,-4.61%,18.8%,5.38%,10%,-4.15%
Cn1ncc2c1CCCC2NCc1ccc(Cl)s1 (stereo unspecified),-4.36%,13%,-34.6%,-13.6%,-1.08%,2.74%,12.2%,9.39%,6.67%,11.8%,-19.4%
Cc1nc(C2CCCN2CC(=O)NCCOc2ccccc2)no1 (stereo unspecified),-3.91%,5.26%,-1.52%,4.39%,3.38%,-0.383%,12.7%,-2.83%,0.49%,7.32%,-12.7%
Cc1csc([C@@H]2C[C@@H]3CCN(C(=O)c4ccnnc4)C[C@H]3O2)n1,0.296%,2.6%,5.97%,6.2%,-0.296%,-0.645%,-0.174%,12.4%,6.35%,8.97%,-1.14%
CC1Cc2ccccc2N1Cc1occc1C(=O)OCC(N)=O (stereo unspecified),-4.31%,11%,7.16%,10.7%,4.56%,-3.99%,5.91%,17%,8.33%,13.6%,-3.53%
